From PubChem BioAssay
USP1 inh = inhibitors of human USP1/UAF1 deubiquitinase; O94782; recombinant USP1/UAF1, Ub-Rhodamine cleavage fluorescence; Potency, µM (series often up to 57.1 µM), inactives show at the highest dose activity change, negative = inhibition, most hits filed as inhibitors; actives 0.23% (n = 390,000); AID 743255; also: potency is read from the fitted curve at half-maximal effect; nearly all actives have a fitted effect of over 60% in size
Target sequence (O94782 whole entry, looked up): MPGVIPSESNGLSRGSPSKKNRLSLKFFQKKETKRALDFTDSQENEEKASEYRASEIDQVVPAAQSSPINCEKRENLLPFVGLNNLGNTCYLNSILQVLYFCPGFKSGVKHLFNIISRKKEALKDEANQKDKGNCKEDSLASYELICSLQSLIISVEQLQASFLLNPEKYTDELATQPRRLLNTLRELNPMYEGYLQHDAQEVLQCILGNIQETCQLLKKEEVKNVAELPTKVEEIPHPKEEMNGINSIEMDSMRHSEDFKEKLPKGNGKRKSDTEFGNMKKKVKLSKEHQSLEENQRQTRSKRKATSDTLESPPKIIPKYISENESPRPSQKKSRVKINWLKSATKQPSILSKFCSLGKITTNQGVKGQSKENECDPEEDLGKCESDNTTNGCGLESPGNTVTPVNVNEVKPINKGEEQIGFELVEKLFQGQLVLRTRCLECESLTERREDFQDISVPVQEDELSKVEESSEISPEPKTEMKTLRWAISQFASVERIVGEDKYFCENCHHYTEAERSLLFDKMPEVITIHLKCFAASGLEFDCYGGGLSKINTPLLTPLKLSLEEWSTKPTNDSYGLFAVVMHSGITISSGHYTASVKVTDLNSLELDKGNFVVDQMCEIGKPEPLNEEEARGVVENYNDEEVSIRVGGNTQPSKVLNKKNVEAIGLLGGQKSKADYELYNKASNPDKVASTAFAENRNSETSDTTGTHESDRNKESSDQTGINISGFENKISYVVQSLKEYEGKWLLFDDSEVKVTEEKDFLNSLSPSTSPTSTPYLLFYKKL
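Step one: compound is pinned into 1nM USP1/UAF1 in HEPES pH 7.8 buffer with TCEP. Step two: 15 min room-temperature incubation. Step three: Ub-Rho (150nM final) starts cleavage, tracked by fluorescence over six one-minute reads.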
Tau ThT inhib = blocks human tau fibril formation measured by thioflavin T. recombinant tau K18 P301L, heparin-induced fibrillization, ThT fluorescence. Potency, µM (titrated, usually from 57.4 µM), for inactives: at the top dose activity, negative = inhibition, most hits filed as inhibitors. actives 2.1% (n = 270,000); also: potency is read from the fitted curve at half-maximal effect; nearly all actives have a fitted effect of over 55% in size
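Recombinant human tau K18 fragment […] carrying P301L, 15 uM unlabeled plus 0.24 uM Alexa 594-labeled, was fibrillized with 20 uM heparin in 100 mM sodium acetate pH 7 for 6 hr at 37 C; 30 uM ThT fluorescence read after 1 hr.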
Tau fibril FP = inhibitors of human tau fibril formation. P10636. K18 P301L tau heparin fibrillization, Alexa594 FP, 6 h. Potency, µM (series often up to 57.7 µM), for inactives: at the top dose activity, negative = inhibition, actives largely listed as inhibitors. actives 0.39% (n = 280,000). AID 1468; also: potency is read from the fitted curve at half-maximal effect; nearly all actives have a fitted effect of over 55% in size
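Steps: dispense K18 P301L tau (15 uM plus 0.24 uM Alexa 594 tracer, final) in pH 7 sodium acetate; add compound; add heparin (20 uM final); incubate 6 hr, 37 C; add ThT (30 uM final); after 1 hr ambient, read FP.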
FBPA coupling cs = coupling enzyme interference in Giardia aldolase counter-screen | actives 0.67% (n = 290,000) | coupling enzyme system counterscreen, AmpLite Red fluorescence | AID 2472 | activity change, negative = inhibition, % at 58.2 µM, hits read low; in the data active = activity change below about -30%
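Final compound at 57.5 uM, incubated 10 min at RT with coupling enzyme reagent (glyceraldehyde-3-phosphate), then 20 min with substrate and AmpLite Red detection. Fluorescence read at 525/598 nm; tests interference with the coupling assay, not aldolase inhibition.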
Tau fluor counter = counter-screen for tau fibril formation inhibitors. tau K18 P301L (four-repeat tau fragment) Alexa594 fluorescence, heparin fibrillization. Potency, µM (doses to about 57.7 µM), without a hit: top-dose activity change, negative = decrease. actives 0.93% (n = 280,000); also: potency is read from the fitted curve at half-maximal effect; nearly all actives have a fitted effect of over 55% in size
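Human K18 P301L tau (15 uM unlabeled plus 0.24 uM Alexa 594-labeled, final) in 100 mM sodium acetate pH 7 was mixed with compound and 20 uM heparin and incubated 6 hr at 37 C.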
Active calls of the source: *; ? = inconclusive; · = no result shown; [ ] = dose if it differs, or a comment. An excerpt weighted towards active compounds, which were near 2.3% of everything screened. Unless noted, calls follow the shape of the dose curve; as a rule, active = well fitted curve in the direction sought with a large enough effect; inconclusive = small, poorly fitted or top-dose-only effect, or another doubt; inactive = no such curve, though single readings can be large; an effect the other way counts as inactive or inconclusive. % is scaled to controls: 0 for no effect and ±100 for the full control effect.

SMILES | USP1 inh | Tau ThT inhib | Tau fibril FP | FBPA coupling cs | Tau fluor counter
CC(C)(C)OC(=O)CNC(=O)c1[nH]cnc1C(=O)Nc1ccc(Cl)cc1 | ? | ? | 25.1µM* | 1.3 | ?
Cc1ccc2[nH]c3c(NCc4ccccc4)ncnc3c2c1 | -10.1% | · | · | -5.3 | ·
CCN(CC)c1ccc2cc(C(C)=O)c(=O)oc2c1 | ? | ? | -2.0% | -0.7 | -5.2%
CCOc1ccc(NC(=S)Nc2cccc3ccccc23)cc1 | ? | · | · | 1.1 | ·
O=C(Cn1c(=O)n(Cc2ccc3c(c2)OCO3)c(=O)c2ccccc21)Nc1cccc(Cl)c1 | ? | ? | 28.2µM* | · | ?
CC1=NN(c2ccccc2)C(=O)/C1=C\c1cc(C)n(C)c1C | 1.2% | 3.55µM* | ? | -0.9 | -13.4%
CCn1cc(C(=O)OCC(=O)Nc2cc(Cl)ccc2OC)c(=O)c2ccc(C)nc21 | -20.4% | 7.9% | -4.2% | · | 5.6%
COc1cc(OC)c(C(=O)/C=C/c2ccccc2)c(O)c1O | -21.0% | 12.6µM* | 5.0% | 5.8 | -27.9%
COc1ccc(N=Cc2c(O)[nH]c3ccccc23)cc1 | -16.9% | ? | 15.5% | -3.7 | ?
O=C(Nc1ccc(Nc2ccncc2)cc1)c1ccc(Nc2ccnc3ccc([N+](=O)[O-])cc23)cc1[N+](=O)[O-] | ? | ? | -3.0% | -2.7 | 11.2µM*[quencher]
CCN1C(=O)/C(=C2/C(=O)N3c4c(cc(OC(C)=O)cc42)C(C)=CC3(C)C)SC1=S | -10.9% | ? | 22.5% | -0.2 | ?
Nc1ccc(N2CCN(c3ccc(F)cc3)CC2)cc1 | -21.5% | 12.6µM* | -6.5% | 0.4 | ?
O=C1C(Cl)=C(Nc2ccc3cn[nH]c3c2)C(=O)c2ccccc21 | 15.8µM* | 1.78µM* | 7.94µM* | -35.9* | 1.41µM*[quencher]
CCO/C([O-])=N/c1sn[n+](C)c1C | -13.5% | -13.3% | -5.8% | 3.1 | -15.1%
Cc1cccc(CNc2cc(-c3ccoc3)ncn2)c1 | · | 17.8µM* | ? | -0.7 | -28.8%
COc1cccc(/C=C/c2ccc3cccc(O)c3n2)c1OC | -21.3% | · | · | -10.0 | ·
CC(=O)Nc1nc(S(=O)(=O)c2ccc(C)cc2)c(Cl)s1 | -16.6% | -17.9% | -14.3% | 4.7 | -14.1%
COc1cc(C(=O)O[C@@H]2CC3CC[C@]2(C)C3(C)C)ccc1O | · | · | · | -2.4 | ·
CCOC(=O)C1OC1C(=O)N[C@@H](CC(C)C)C(=O)NCCC(C)C (some centres not stated) | · | · | · | 0.6 | ·
CCCSc1ncc(Cl)c(C(=O)N(Cc2ccc(N(C)C)cc2)C2CCS(=O)(=O)C2)n1 (configuration not stated) | -23.7% | ? | -6.3% | · | ?
O=C(CCC(=O)N/N=C/c1ccc(Br)s1)NCc1ccccc1 | -4.4% | -2.7% | 1.0% | -1.1 | -8.6%
COc1ccc2c(c1)O[C@@H](c1ccc3c(c1)OCO3)[C@H](OC(=O)N[C@H]1CCCc3ccccc31)C2=O | · | -11.9% | -4.9% | 0.7 | -8.6%
Cc1ccc(-c2nn(-c3ccccc3)cc2C(=O)Nc2ccc(C)c(S(=O)(=O)N3CCOCC3)c2)cc1 | -13.8% | -0.7% | 15.8µM* | -0.4 | ?
CC1(C)CC(=O)C2=C(C1)Nc1ccccc1S2 | ? | ? | 6.0% | 3.6 | -27.0%
COc1ccc(CCNC(=O)C(=O)NCC(c2ccco2)S(=O)(=O)c2ccc(C)cc2)cc1 (configuration not stated) | 3.8% | 4.8% | -6.6% | · | -1.9%
SMILES | USP1 inh | Tau ThT inhib | Tau fibril FP | FBPA coupling cs | Tau fluor counter
COc1ccccc1Nc1nc(NCc2ccco2)c2ccccc2n1 | -7.7% | ? | ? | -0.5 | 22.4µM*[quencher]
Nc1nc(N)c(N=Nc2ccc(S(N)(=O)=O)cc2)c(=O)[nH]1 | -22.3% | 20µM* | 0.2% | 3.2 | -14.3%
COc1ccc(CNc2ncnc3c2[nH]c2cc(OC)c(OC)cc23)cc1 | -22.3% | ? | ? | 0.7 | 10µM*[quencher]
O=C(Nc1ccc(Cl)c(Cl)c1)C1=Cc2ccccc2OC1 | -11.2% | ? | 15.8µM* | -7.3 | ?
COc1cc(OC)c(NC(=O)Nc2sc3nc4n(c(=O)c3c2C)CCC(C)CC4)cc1Cl (configuration not stated) | -23.1% | ? | 10.7% | · | 3.98µM*[quencher]
O=C(Cc1ccc2c(c1)OCCO2)c1c(O)cc(O)cc1O | 1.6% | -14.2% | 7.9% | 9.1 | -28.8%
CC1(C)Cc2c(sc(NC(=O)c3ccccc3)c2C(=O)O)CO1 | -4.3% | ? | -6.1% | -18.7 | -12.6%
CCCCCCc1cc2cc(-c3nnc(-c4cc(OC)c(OC)c(OC)c4)o3)c(=O)oc2cc1O | 65.8% | 1.7% | -0.7% | -3.3 | 3.5%
COc1cc(O)c2c(c1)C(=O)c1cc(C)cc(O)c1C2=O | · | ? | -3.6% | 0.4 | -17.4%
CCc1ccccc1NCc1nnc2n1CCCCC2 | -30.6% | 0.0% | 5.5% | · | -0.6%
CCN(CC)S(=O)(=O)c1cccc(NC(=O)CN2C(=O)NC3(CCC(C)CC3)C2=O)c1 (configuration not stated) | -10.9% | · | · | · | ·
COc1ccccc1CC(=O)Nc1ccc2nc(Nc3cccc(Cl)c3)cc(C)c2c1 | -23.5% | ? | ? | · | 3.98µM*[quencher]
CNc1ccc(/C=C/C(=O)c2ccc3c(c2)OCCO3)cc1[N+](=O)[O-] | -0.3% | 2.51µM* | 2.2% | -0.9 | ?
O=C(NCC(c1cccnc1)N1CCOCC1)C(=O)Nc1cccc(Cl)c1 (configuration not stated) | -8.2% | 2.6% | 9.8% | · | 1.0%
O=[N+]([O-])c1cccc(/C=N\N2CCN(c3ccc(Cl)cc3)CC2)c1 | -14.2% | ? | 4.0% | -1.1 | -12.0%
COc1ccc(/C=N/Nc2cc(=O)n(C)c(=O)n2C)cc1OC | -14.3% | ? | -6.2% | -35.0* | 0.8%
N#CC1=C(SCC(=O)c2ccccc2)NC2=C(C(=O)CCC2)C1c1ccco1 (configuration not stated) | -2.1% | 12.6µM* | 31.6µM* | -11.1 | -26.8%
CC(=O)c1cc(NC(=O)c2cccc(C(F)(F)F)c2)c(=O)oc1/C=C/N(C)C | ? | ? | -2.0% | 3.3 | -5.5%
